High-throughput results from PubChem.
FadD28 binding – inhibitors of FadD28 bisubstrate probe binding, primary screen, biochemical, fluorescence polarization, single point. inhibition, % at 12.5 µM. 0.22% of 360,000 active. AID 588549, 2011; in the data active = inhibition above about 8.5%, passing the limit was not always enough
Mtb hypoxia rep – PubChem AID 1159583; M. tuberculosis hypoxia-regulated fluorescent reporter, fluorescence; 0.1% of 300,000 active; fluorescence inhibition, % (concentration not given with the values); in the data active = fluorescence inhibition mostly above about 23%, no sharp cut-off; inactive = mostly below about 17%
PrP UTR inh – inhibition of PrP 5' UTR reporter expression. cell-based PrP 5' UTR mRNA reporter, plate reader. inhibition, % (test concentration not listed). 0.35% of 340,000 active. AID 488862, 2010; in the data active = inhibition above about 52%; note: 0 = median of the neutral control wells
BioA inh – M. tuberculosis BioA enzyme inhibitors, primary screen, biochemical, plate reader, single point, HTS; purified M. tuberculosis BioA enzyme; inhibition, % at 9.99 µM; 0.096% of 360,000 active; in the data active = inhibition above about 40%
TcdB GH inh – TcdB glycohydrolase inhibitors, primary screen, biochemical, single point, plate reader. 0.24% of 350,000 active. AID 652162, 2013. Toxin B (Clostridioides difficile), P18177. TcdB glycohydrolase enzymatic assay. inhibition, % at 9.99 µM; in the data active = inhibition above about 10%
Target sequence (P18177 whole entry, looked up): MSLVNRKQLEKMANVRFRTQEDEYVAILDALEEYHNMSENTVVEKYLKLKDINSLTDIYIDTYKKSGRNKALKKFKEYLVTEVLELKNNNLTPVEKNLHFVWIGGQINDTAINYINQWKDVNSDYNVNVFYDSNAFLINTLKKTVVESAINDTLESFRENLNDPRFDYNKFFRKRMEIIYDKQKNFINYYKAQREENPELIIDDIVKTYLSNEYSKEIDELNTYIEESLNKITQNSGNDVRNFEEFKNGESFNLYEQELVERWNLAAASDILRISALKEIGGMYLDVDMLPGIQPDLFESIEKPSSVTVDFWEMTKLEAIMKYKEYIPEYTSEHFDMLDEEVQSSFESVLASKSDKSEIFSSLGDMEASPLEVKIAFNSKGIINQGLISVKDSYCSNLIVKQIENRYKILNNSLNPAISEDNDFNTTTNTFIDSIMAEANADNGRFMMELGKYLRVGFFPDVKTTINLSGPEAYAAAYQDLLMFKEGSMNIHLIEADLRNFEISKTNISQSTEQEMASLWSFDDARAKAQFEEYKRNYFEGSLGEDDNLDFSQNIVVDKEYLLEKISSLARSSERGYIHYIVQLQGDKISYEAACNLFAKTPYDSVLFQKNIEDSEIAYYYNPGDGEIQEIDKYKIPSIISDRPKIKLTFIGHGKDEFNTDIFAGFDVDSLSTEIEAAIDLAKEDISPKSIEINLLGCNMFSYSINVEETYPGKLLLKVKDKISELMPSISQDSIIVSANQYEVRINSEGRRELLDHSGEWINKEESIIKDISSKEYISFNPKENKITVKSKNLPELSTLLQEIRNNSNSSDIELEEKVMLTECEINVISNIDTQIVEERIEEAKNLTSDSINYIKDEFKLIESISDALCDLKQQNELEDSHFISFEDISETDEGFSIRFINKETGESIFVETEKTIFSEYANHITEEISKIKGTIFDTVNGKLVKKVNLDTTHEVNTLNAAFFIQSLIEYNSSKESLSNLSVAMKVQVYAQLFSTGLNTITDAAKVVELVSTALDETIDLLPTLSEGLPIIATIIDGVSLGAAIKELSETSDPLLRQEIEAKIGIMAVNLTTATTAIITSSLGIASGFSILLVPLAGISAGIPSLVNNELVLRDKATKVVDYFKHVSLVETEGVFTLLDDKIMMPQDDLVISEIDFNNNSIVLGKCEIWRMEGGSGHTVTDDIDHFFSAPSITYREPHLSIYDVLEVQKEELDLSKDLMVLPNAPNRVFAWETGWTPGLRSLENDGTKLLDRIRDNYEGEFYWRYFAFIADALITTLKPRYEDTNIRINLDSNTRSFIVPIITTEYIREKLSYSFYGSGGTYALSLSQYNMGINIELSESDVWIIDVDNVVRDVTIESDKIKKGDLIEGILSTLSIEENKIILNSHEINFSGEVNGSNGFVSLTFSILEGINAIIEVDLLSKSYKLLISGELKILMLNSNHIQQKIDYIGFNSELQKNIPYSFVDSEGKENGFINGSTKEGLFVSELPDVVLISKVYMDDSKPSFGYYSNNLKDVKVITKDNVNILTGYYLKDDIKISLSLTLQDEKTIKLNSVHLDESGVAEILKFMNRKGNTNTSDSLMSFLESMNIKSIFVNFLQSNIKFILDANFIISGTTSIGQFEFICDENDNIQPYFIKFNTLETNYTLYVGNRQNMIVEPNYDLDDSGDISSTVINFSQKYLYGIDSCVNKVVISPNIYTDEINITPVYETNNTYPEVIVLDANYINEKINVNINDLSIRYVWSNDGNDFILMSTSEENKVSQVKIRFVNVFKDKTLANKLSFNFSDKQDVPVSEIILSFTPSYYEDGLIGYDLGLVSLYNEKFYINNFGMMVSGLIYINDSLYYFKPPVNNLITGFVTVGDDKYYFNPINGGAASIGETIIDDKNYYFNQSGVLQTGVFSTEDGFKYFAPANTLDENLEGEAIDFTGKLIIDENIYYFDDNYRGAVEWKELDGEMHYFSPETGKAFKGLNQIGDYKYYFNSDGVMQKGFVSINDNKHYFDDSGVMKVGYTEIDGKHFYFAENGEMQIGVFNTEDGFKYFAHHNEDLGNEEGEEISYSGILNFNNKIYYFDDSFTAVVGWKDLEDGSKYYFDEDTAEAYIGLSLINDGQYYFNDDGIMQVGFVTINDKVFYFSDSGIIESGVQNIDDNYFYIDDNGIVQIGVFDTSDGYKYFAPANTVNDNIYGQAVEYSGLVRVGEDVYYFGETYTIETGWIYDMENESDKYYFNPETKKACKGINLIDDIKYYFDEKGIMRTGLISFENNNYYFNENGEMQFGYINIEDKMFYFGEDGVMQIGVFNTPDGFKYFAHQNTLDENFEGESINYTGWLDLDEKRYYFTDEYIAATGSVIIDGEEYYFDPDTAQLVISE
PriA SSB inh – inhibitors of Klebsiella pneumoniae PriA binding to SSB C-terminal tail, primary screen, biochemical, AlphaScreen; AID 1272365, 2023; PriA–SSB C-terminal tail interaction (Klebsiella pneumoniae); 0.6% of 430,000 active; AlphaScreen SSBct-PriA binding, biotinylated peptide; inhibition, % at 33 µM; in the data active = inhibition mostly above about 37%, no sharp cut-off; inactive = mostly below about 20%;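 note: plate controls were negative control peptide for no effect and reference peptide for full effect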
Active calls of the source: *; nt = no result given. An excerpt weighted towards active compounds, which were near 1% of everything screened.

SMILES	FadD28 binding	Mtb hypoxia rep	PrP UTR inh	BioA inh	TcdB GH inh	PriA SSB inh
COc1ccc(-n2c(=O)[nH]cc(C(=O)Nc3ccc4c(c3)OCCO4)c2=O)cc1OC	-2.4	6.9	-5.0	1.2	0.7	-8.5
O=C(CSc1ccc(-c2ccccn2)nn1)NCCc1ccccc1	nt	nt	nt	nt	nt	81.3*
Cc1cc(C)cc(N=c2c([N+](=O)[O-])nn(-c3ccc(Cl)cc3)n2O)c1	0.1	23.7	-21.6	-1.7	1.1	51.4*
O=C1CC(=O)N(Cc2ccco2)C(=S)N1	29.0*	nt	-17.1	-0.5	nt	-2.0
COc1ccccc1NCc1ccc(O)c2ncccc12	nt	nt	nt	nt	nt	53.8
O=[N+]([O-])c1cccnc1Sc1ncccc1O	nt	nt	nt	nt	nt	34.9
CCc1[nH]nc(S(=O)(=O)N2CCC(Cc3ccccc3)CC2)c1C(=O)OC	nt	nt	nt	nt	nt	0.0
COc1cc(O)c(C(CCN2CCN(c3ccccc3)CC2)c2ccc3c(c2)OCO3)c(OC)c1 (stereo unspecified)	-2.9	-0.8	-38.3	-2.4	-3.3	42.2*
Cc1noc(C)c1CCC(=O)N1CCCCC1c1cc(C(N)=O)n[nH]1 (stereo unspecified)	nt	nt	nt	nt	nt	0.0
Cc1ccc(NC(=O)CN2C(=O)S/C(=C/c3ccc(-c4cc(C(=O)O)ccc4C)o3)C2=O)cc1C	14.4*	-2.1	0.3	0.3	nt	-6.0
O=C(C[C@@H]1CC[C@H]2[C@@H](COC[C@@H](O)CN2Cc2ccc(Oc3ccccc3)cc2)O1)Nc1nccs1	nt	nt	nt	-0.8	26.7*	nt
CC(O)=Cc1nc2ccccc2oc1=O	nt	nt	nt	nt	nt	-15.9
CCC(C)N=Cc1c(Nc2ccccc2)nc2c(C)cccn2c1=O (stereo unspecified)	-0.6	50.7*	-2.3	-1.8	2.5	4.9
CC(C)CC(N)c1csc(Nc2cc(Oc3ccccc3)ncn2)n1 (stereo unspecified)	-3.7	nt	nt	6.3	2.7	nt
CCCN1CCCc2cc(CN)ccc21	1.6	7.7	-54.0	0.0	nt	32.0
COc1cccc(C(=O)Nc2ccc3c(c2)C(=O)N(C)[C@@H]2CC[C@H](CC(=O)NCCCN4CCOCC4)O[C@@H]2CO3)c1	nt	nt	nt	-1.2	12.4*	nt
CCCN1CCCc2cc(CCNC(=O)C(=O)Nc3ccc(C)c(C)c3)ccc21	nt	nt	nt	nt	nt	36.0
CCN(CC)c1ccc(/C=N/NC(=O)c2ccc3nc[nH]c3c2)c(O)c1	27.4*	nt	11.4	-1.1	nt	nt
COc1ccc(C(CCN2CCCC(C)C2)c2c(OC)cc(OC)c3c(-c4ccccc4)cc(=O)oc23)cc1 (stereo unspecified)	-4.8	22.4	-1.9	-1.6	-0.6	18.8
CCCCn1c(=O)[nH]c(=O)c2c1nc(-c1ccc(CC)c([N+](=O)[O-])c1)n2C	nt	3.5	nt	nt	nt	nt
COc1ccc(C2C(C#N)=C(N)OC3=C2C(=O)CC(C)(C)C3)cc1Cn1cc([N+](=O)[O-])cn1 (stereo unspecified)	-1.9	7.6	-122.3	nt	0.3	1.6
Oc1cccc2c(NC(=S)Nc3ccc(SC(F)F)cc3)cccc12	-0.9	9.1	15.0	nt	1.1	47.8*
O=[N+]([O-])c1ccc(Nc2ccccc2O)c2nonc12	-2.6	nt	-27.2	4.3	-5.3	41.3*
COCCn1c(C)cc(C(=O)COC(=O)c2cccnc2SC)c1C	-4.3	9.1	8.4	nt	0.6	-26.4
Cc1nnc(SCc2ccccc2)nc1/C=C/NOCc1ccc(Cl)cc1Cl	-1.1	nt	1.4	nt	nt	-2.8
SMILES	FadD28 binding	Mtb hypoxia rep	PrP UTR inh	BioA inh	TcdB GH inh	PriA SSB inh
CCN1C(=O)[C@H]2[C@H]3CN=C(SCc4ccccc4)N3[C@@](Cc3ccccc3)(C(=O)OC)[C@H]2C1=O	-0.5	-1.0	-17.0	0.9	1.1	-11.3
Cc1cc[n+](-c2nc3ccccc3nc2[N-]S(=O)(=O)c2cccs2)cc1C	-3.6	11.3	-18.8	nt	-5.7	-2.6
Cc1cccc(NC(=S)NCc2ccc3c(c2)cc(C)n3C)c1C	-1.5	1.4	-4.5	-2.7	0.1	72.1*
Cc1cc(C(=O)NN=Cc2c(CO)cnc(C)c2O)c2ccccc2n1	nt	14.6	nt	nt	nt	39.6*
CN1CCc2c(sc3c2C(=O)NC(c2ccccn2)N3)C1 (stereo unspecified)	1.7	3.7	-2.7	-12.5	nt	84.8*
CO[C@@H]1CN(C)C(=O)c2cc(NC(=O)CC(F)(F)F)ccc2OC[C@H](C)NC[C@H]1C	nt	nt	nt	nt	-0.2	nt
CC(C)(C)c1ccc(NC(=O)c2ccccc2)c([N+](=O)[O-])c1	-0.3	-2.0	-16.0	2.4	0.1	58.5*
CCCCCC(=O)Nc1nc(C)c(-c2csc(Nc3ccccc3OCC)n2)s1	-2.0	-0.1	-12.4	-3.2	0.4	3.5
OCC#CCSc1nnc(-c2cccc3ccccc23)o1	-2.4	54.4*	1.7	-1.3	8.1	-34.5
CCCC(=O)Nc1sc2c(c1C(=O)Nc1ccccn1)CCCC2	-2.1	5.2	-13.4	-1.0	12.0*	-7.8
O=C(Cn1c(=O)oc2ccccc21)Nc1cccc(Cl)c1	10.6*	nt	-6.0	-0.8	0.5	-12.5
Cc1onc(-c2ccccc2Cl)c1C(=O)Nc1nc2c(s1)CCCC2	-1.4	nt	-48.1	-2.2	nt	7.4
